A number with no mark means an inactive call. No rule for the calls is given here.
B1: design_599_7ce25d4d-e004-4b84-a16f-baf856d943ab_347_dldesign_0_cycle1_af2pred (protein)
chain: AEAEKAKATADAKKEAKAFAEEAKKKAEEASKGTPEDVKKERDKVAAEFDKKIAEAAGNPEAAAAYAEARHEAKAEYDLAYVKAK
B2: design_599_7ce25d4d-e004-4b84-a16f-baf856d943ab_1610_dldesign_0_cycle1_af2pred (protein)
chain: DLKEKAKKGIELAKELIEKAKELKKKGDIIGAIAYAERAIHAAEAALKIAKKADPELAKEAKKVLEEAKKELEKIEKE
B3: design_599_7ce25d4d-e004-4b84-a16f-baf856d943ab_173_dldesign_0_cycle1_af2pred (protein)
chain: SEAEKVIEEARKKAEEAREFIKKIREEGGNPEAAELALQALSHFKAAEALAKSGENLESAKKHLEEGKKLLEEAKELYE
B4: design_599_7ce25d4d-e004-4b84-a16f-baf856d943ab_378_dldesign_0_cycle1_af2pred (protein)
chain: AAAAILAATDAEVAAILAKGAEEIAKAAKEEGPEAAKKVATEVLEKANDVIAEGGVKAGLSAKEISARINAAQKEVRAIAEKAIEAAA
B5: design_599_7ce25d4d-e004-4b84-a16f-baf856d943ab_506_dldesign_0_cycle1_af2pred (protein)
chain: MEEEKKAIEEAKERAKEIAEKAVKEAKKAKTPKEISEAIREMVRKLRELVKEVREKYSEETAEKVKEIAAKERLKAVDEIAAAK
B6: design_599_7ce25d4d-e004-4b84-a16f-baf856d943ab_360_dldesign_0_cycle1_af2pred (protein)
chain: TAAITEARDAAVEARGDVELAKAKNAKAEEYEKAAKKAEEAKKKLKEVLETVELSEEERETAERMIEAMERAAEEARKLAKEKK
B7: design_599_7ce25d4d-e004-4b84-a16f-baf856d943ab_1476_dldesign_0_cycle1_af2pred (protein)
chain: GEELEKLKKRAEKLLEEGKKKAKEDPEEGRKVAKEIRAEGKAHPEGKEAFAKAAAEVYQYIAEEEQKERLKKN
B8: design_599_7ce25d4d-e004-4b84-a16f-baf856d943ab_1383_dldesign_0_cycle1_af2pred (protein)
chain: SEEEKKKKYEEAKKKMEKAGEEALKNVEDGAVVMDALATMREAVHEAEKLSPEYGKEARKLLEKYREEIKKKREEVEKKKAEEEKK
B9: design_599_7ce25d4d-e004-4b84-a16f-baf856d943ab_1749_dldesign_0_cycle1_af2pred (protein)
chain: MEKEEELKYGEELLKKAREEAKKKIEKAAKEGKIAEGAQEAIQVINEYSFEAAKKAKKEEVKKKIWEKGKEIKKEVVERAKELVKEQE
B10: design_599_7ce25d4d-e004-4b84-a16f-baf856d943ab_219_dldesign_0_cycle1_af2pred (protein)
chain: MDPAELAAAKQAEAEAIIAETKAKAEKYIEEAKKSKKYVEALQYVGRAEVLLDSTVSYLTKNVGPEAGEKAQEIADKTVKEGFEIVKK
B11: design_599_7ce25d4d-e004-4b84-a16f-baf856d943ab_160_dldesign_0_cycle1_af2pred (protein)
chain: AVKEQTEKTVAATRAAAEAVPEYGEELEKGARVIERLVKDGFLEGAIDVANAIAKFSREVAAEVSEEQAAILKEAADLAEELAKLAK
B12: design_599_7ce25d4d-e004-4b84-a16f-baf856d943ab_1590_dldesign_0_cycle1_af2pred (protein)
chain: MEEAVKKVKELGKEALKRIEEAGKGTPEELEKKSAEVAKEFDAKVEELASKSSPEAAKAILEEAAKARKEMQETYKKALEQAKKNA
B13: design_599_7ce25d4d-e004-4b84-a16f-baf856d943ab_1658_dldesign_0_cycle1_af2pred (protein)
chain: EEIQKKNNFLAYAEAAIHAAEAIAKNSDEKTGKALKEEAKKVKEHEDDKEEAIKHLEKAAKIAAGHPGAPILQKRVAKAKAAA
B14: design_599_7ce25d4d-e004-4b84-a16f-baf856d943ab_1357_dldesign_0_cycle1_af2pred (protein)
chain: EEEERRREERAREAREAAEEAKALAEKVKANPKATQEEIDKLNQLALQAEVAEEAIREGYAVEAAERRAREALEEAKKIAEEAEKKAA
B15: design_599_7ce25d4d-e004-4b84-a16f-baf856d943ab_1672_dldesign_0_cycle1_af2pred (protein)
chain: TPSPELAAKITAATDEILELADKNIEEGGENLDEVEKTATEKGKELGMTKLANALIKSAKIGVELQKKTK
B16: design_599_7ce25d4d-e004-4b84-a16f-baf856d943ab_1137_dldesign_0_cycle1_af2pred (protein)
chain: GAAAAAAAQEARQAIAEAEFAAAKGDPAAEAALEKAAAAAEKAAAADPEVGAKVKALVDKARAKVAAAKAA
B17: design_599_7ce25d4d-e004-4b84-a16f-baf856d943ab_748_dldesign_0_cycle1_af2pred (protein)
chain: SKEEIKKQSELMKKATRYVKEAGKAAKVLGEEGKKKVEEMVKLRDQAADSDVETAKKLTEEIEKEAEEVIKKAEEKEK
B18: design_599_7ce25d4d-e004-4b84-a16f-baf856d943ab_1731_dldesign_0_cycle1_af2pred (protein)
chain: AAADAKKIQALREKVAEAAALAKDPKTAAEAAKIAKATAKEAKEAAKAATDPAAKKAFAKVAEKAKAVAEEAEKIAKA
B19: design_599_7ce25d4d-e004-4b84-a16f-baf856d943ab_1363_dldesign_0_cycle1_af2pred (protein)
chain: GEAEKAARYLKLAEELAAEVKKNYDNAEKLKEIAREAREAAKEAPESVKPVLAKVAQDAYEARAEAERNASLN

Target: VTCN1, Q7Z7D3
Sequence (Q7Z7D3 whole entry): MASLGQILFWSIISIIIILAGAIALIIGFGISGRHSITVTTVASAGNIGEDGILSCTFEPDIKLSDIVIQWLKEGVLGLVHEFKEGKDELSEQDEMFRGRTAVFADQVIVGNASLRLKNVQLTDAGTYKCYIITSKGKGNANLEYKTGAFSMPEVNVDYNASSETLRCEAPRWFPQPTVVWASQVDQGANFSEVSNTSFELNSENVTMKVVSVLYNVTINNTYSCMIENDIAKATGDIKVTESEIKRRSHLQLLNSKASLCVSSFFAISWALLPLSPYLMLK

| Binder | binding in a display sort |
| --- | --- |
| B1 | not found |
| B2 | not found |
| B3 | not found |
| B4 | not found |
| B5 | not found |
| B6 | not found |
| B7 | not found |
| B8 | not found |
| B9 | not found |
| B10 | not found |
| B11 | not found |
| B12 | not found |
| B13 | not found |
| B14 | not found |
| B15 | not found |
| B16 | not found |
| B17 | not found |
| B18 | not found |
| B19 | not found |
